# Compound activity as filed in PubChem.
# Rows were chosen to be rich in hits. Some 1.3% of all compounds tested hit in one or more screens of this group.
# LANA DNA inh: blocks KSHV LANA C-terminal domain binding to DNA; MBP-C-LANA/FAM-LBS DNA binding, fluorescence polarization; inhibition, % at 9 µM; 340,000 tested, 0.078% active; AID 504423;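 active means highest replicate inhibition at or above 60% at 9 µM, even if other replicates fall short; inactive means all replicates below 60% inhibition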
# E coli Lon inh: E. coli protease La inhibition | P0A9M0 | purified E. coli Lon protease, fluorescence polarization | inhibition, % at 7.94 µM | 360,000 tested, 0.42% active | AID 602123; in the data active means inhibition above about 13%, passing the limit was not always enough
# RTF Ca sens act: cardiac RTF calcium sensitization. P19429+P45379. IANBD-labeled TnC RTF fluorescence at EC20 calcium; 0% EC20 calcium, 100% full calcium. activation, % at 7.2 µM. 340,000 tested, 0.24% active. AID 493008;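 active means activation above the mean over all tested compounds plus 3 SD, cut at about 30% in these data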;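 further: rise in fluorescence read as greater calcium sensitivity of cardiac thin filaments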
# RTF Ca sens inh: cardiac RTF calcium desensitization; P19429+P45379; 340,000 tested, 0.12% active; IANBD-labeled cardiac RTF, Ca2+ fluorescence; AID 493244; inhibition, % at 7.15 µM;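 active means inhibition above the mean inhibition of all tested compounds plus 3 SD, cut at about 17% in these data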;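 further: assay run at fixed EC70 calcium of 1.6 mM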
# Keap1-Nrf2 PPI: inhibitors of human Keap1-Nrf2 protein-protein interaction. inhibition, % at 9.4 µM. AID 504523. Keap1 Kelch-Nrf2 peptide fluorescence polarization, 1536-well. 340,000 tested, 0.15% active. Q14145; in the data active means inhibition above about 12%;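 further: human Keap1 Kelch domain with fluorescein labeled Nrf2 9mer peptide probe; higher means more block of Keap1 binding to Nrf2 peptide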
# Target sequence (Q14145 whole entry, looked up, the tested form may be a part): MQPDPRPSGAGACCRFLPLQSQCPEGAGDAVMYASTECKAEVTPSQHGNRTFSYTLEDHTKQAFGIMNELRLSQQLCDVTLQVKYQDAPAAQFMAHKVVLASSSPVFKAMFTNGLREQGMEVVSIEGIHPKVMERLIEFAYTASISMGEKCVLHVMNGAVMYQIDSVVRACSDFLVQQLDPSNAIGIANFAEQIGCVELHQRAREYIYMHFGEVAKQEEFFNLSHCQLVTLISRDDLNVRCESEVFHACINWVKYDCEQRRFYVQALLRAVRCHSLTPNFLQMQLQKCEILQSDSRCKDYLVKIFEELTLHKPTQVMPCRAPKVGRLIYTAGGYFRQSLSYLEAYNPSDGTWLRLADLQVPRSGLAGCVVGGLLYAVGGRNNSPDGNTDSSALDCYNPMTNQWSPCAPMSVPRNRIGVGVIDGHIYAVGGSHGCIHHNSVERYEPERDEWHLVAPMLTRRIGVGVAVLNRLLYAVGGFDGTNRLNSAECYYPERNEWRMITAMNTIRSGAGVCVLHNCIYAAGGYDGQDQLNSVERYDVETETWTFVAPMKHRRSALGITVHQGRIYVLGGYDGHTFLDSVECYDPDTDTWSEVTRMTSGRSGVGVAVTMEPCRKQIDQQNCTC
# LANA-H2A inh: blocks KSHV LANA binding to histone H2A/H2B. Q9QR71. cell-free LANA-H2A/H2B peptide, fluorescence polarization. inhibition, % (no concentration beside the values). 320,000 tested, 0.6% active. AID 2629; in the data active means inhibition mostly above about 10%, no sharp cut-off; inactive means mostly below about 6.7%
# Numbers stand for hits; . = inactive; / = not tested or not shown; + = active, no number; ! = not active in a repeat.
SMILES,LANA DNA inh,E coli Lon inh,RTF Ca sens act,RTF Ca sens inh,Keap1-Nrf2 PPI,LANA-H2A inh
C[N+](C)(C)c1ccc(/C=N/Nc2nc(Cl)c(C#N)c(Cl)c2Cl)cc1,.,.,.,.,.,54.3
CC(=O)c1ccc(C(=O)N2CCCC(CO)(Cc3ccccc3C)C2)s1 (stereo unspecified),.,.,.,.,.,/
CCC(C)C(=O)Nc1nc2ccc(OC)cc2s1 (stereo unspecified),.,.,/,/,.,.
Cc1oc(C)c2c(=O)ccc3c(c12)OC(N)=C(C#N)C3c1ccccc1Cl (stereo unspecified),.,.,.,.,.,.
O=C(CC1C(=O)NCCN1Cc1ccccc1C(F)(F)F)NC1CCC1 (stereo unspecified),.,.,.,.,.,181.1
CC(C)(C)OC(=O)NCCCCCc1nnc(SCc2c(F)cccc2Cl)o1,.,.,.,.,.,14.4
CN(CCO)c1cnccn1,.,.,.,.,.,14
O=C(NCCCCc1ccccc1)C1CCCC1,101,.,.,.,.,.
CC(C)(C)n1nnnc1C(c1ccccc1)N1CCN(c2ncc(C(F)(F)F)cc2Cl)CC1 (stereo unspecified),/,.,/,/,/,/
COc1ccc(C(NC(C)=O)c2cc(Cl)c3cccnc3c2O)cc1 (stereo unspecified),.,.,.,.,.,.
O=C(/C=C/c1ccco1)NC(=S)Nc1ccc(C(=O)O)cc1,62,.,.,.,.,.
CCCC(=O)O[C@]1(C(=O)COC(C)=O)CC[C@H]2[C@@H]3C[C@H](F)C4=CC(=O)C=C[C@]4(C)[C@@]3(F)[C@@H](O)C[C@@]21C,.,.,.,.,.,22!
COc1cc(CN(C)Cc2cc(=O)oc3cc(C)c(Cl)cc23)ccc1OC(F)F,.,.,.,.,.,.
CCOC(=O)c1c(-c2ccccc2)csc1NC(=O)/C(C#N)=C\c1ccc(O)c(OC)c1,.,.,39.8,.,.,/
Cc1c(C=O)c2ccccn2c1C(=O)c1ccccc1Cl,.,.,.,.,.,.
O=C(Nc1ccccc1F)c1coc(=O)c(Br)c1,87,.,.,.,.,.
O=S1(=O)N=C(N(CCO)/N=C/c2ccc(Cl)cc2)c2ccccc21,.,.,.,.,.,.
COCCN(C(=O)COC(=O)CSc1ccc(Cl)cc1)c1c(N)n(CC(C)C)c(=O)[nH]c1=O,.,.,.,.,.,/
CCOC(=O)C1(Cc2cccc(Cl)c2)CCCN(C(=O)c2ccoc2C)C1 (stereo unspecified),.,.,.,.,.,95.3
O=C(CN1C(=O)NC2(CCCC2)C1=O)Nc1cccc(C(F)(F)F)c1,.,.,.,.,.,.
Oc1ccc(C2C=C(c3ccc(F)cc3)Nc3ncnn32)cc1 (stereo unspecified),.,.,.,.,.,/
COc1cccc(CNC(=O)CCC2CCCN(C(=O)c3ccccc3N(C)C)C2)c1 (stereo unspecified),.,.,.,.,.,.
Cc1nnsc1C(=O)Nc1cccc(Cl)c1,.,.,.,.,.,25
N#CC1=C(N)OC2=C(CC/C2=C\c2ccccc2)C1c1ccccc1 (stereo unspecified),.,.,127,.,.,.
CCOC(=O)C(NC(=O)C1C(C)N1S(=O)(=O)c1ccc(C)cc1)C(=O)OCC (stereo unspecified),.,.,.,.,.,.
SMILES,LANA DNA inh,E coli Lon inh,RTF Ca sens act,RTF Ca sens inh,Keap1-Nrf2 PPI,LANA-H2A inh
CC(=O)c1c(C)[nH]c(C(=O)CSc2nnc(-c3ccco3)n2Cc2ccccc2)c1C,.,.,.,.,.,.
Cc1ccc2c(C)c(C(=O)N(C)C(C)c3ccon3)oc2c1C (stereo unspecified),.,.,.,.,.,.
Cc1ccccc1CC(=O)Nc1ccon1,.,.,.,.,.,.
CCCN1C(=O)/C(=C/c2ccc(OCC(=O)OCC)cc2)NC1=S,.,.,.,.,.,/
Cc1ccccc1NC(=S)N1CCC(C(=O)c2ccc(F)cc2)CC1,.,.,.,.,.,28.4
N#Cc1c(-c2ccc(Cl)cc2)c2c([nH]c1=O)-c1ccccc1OC2,.,.,.,.,.,.
CCNc1ccc(C(=O)OCC(=O)c2cc(C)n(Cc3ccc4c(c3)OCO4)c2C)cc1[N+](=O)[O-],.,.,.,.,.,.
Cc1ccc(OCCNC(=O)CCc2nc3sc4c(c3c(=O)[nH]2)CCCC4)cc1,.,.,.,.,.,34.8
CCOc1ccc(N(CC(=O)Nc2cccc(N(C)S(C)(=O)=O)c2)S(=O)(=O)c2ccccc2)cc1,.,.,.,.,.,24.8
C/C(=N\NC(=O)CSc1nc(C)cc(C)n1)c1cccs1,.,.,.,.,.,25
COc1ccc(-n2cc(C(=O)Nc3cc([N+](=O)[O-])ccc3OC)c3ccccc3c2=O)cc1,.,.,.,.,.,.
COc1ccccc1NS(=O)(=O)c1ccc(C(=O)N2CC(C)OC(C)C2)cc1 (stereo unspecified),.,.,.,.,.,20
CCOC(=O)N1CCN(C(=O)c2cc3cc(C)ccc3[nH]2)CC1,.,.,.,.,.,12.8
CCc1cc(-c2nc(N)ncc2-c2ccc(Br)cc2)c(O)cc1OC,.,.,.,.,.,19
CC(=O)Oc1[nH]c(=O)c2cccc3c2c1CCC3,/,.,/,/,/,/
Cc1cccn2c(=O)c3cc(C#N)c(=NC(=O)c4ccncc4)n(CCCOC(C)C)c3nc12,.,.,.,.,.,8.9
COC(=O)CCCNC(=O)c1ccccn1,.,.,.,.,.,.
COc1cccc(CN2CC(C(=O)N(C)Cc3ccc(C)cc3)CCC2=O)c1 (stereo unspecified),.,.,.,.,.,13.9
CSCCC(NS(=O)(=O)c1ccc(Cl)c(Cl)c1)C(=O)O (stereo unspecified),.,.,.,.,.,17.3
O=C(NC1CCC1)C1CCC(=O)N(Cc2ccccc2F)C1 (stereo unspecified),.,.,.,.,.,.
CN(C)c1ccc2c(c1)OC(N)=C(C#N)C2c1cccc(F)c1 (stereo unspecified),.,.,72.8,.,.,.
CCOC(=O)c1c(-c2ccc(C)cc2)csc1NC(=O)/C(C#N)=C/c1ccc(O)c(OC)c1,.,.,49.2,.,.,/
O=C1N=c2ccccc2=C1c1sc(=S)n(NC(=O)c2cccc(O)c2)c1O,.,.,.,.,.,/
COCCNC(=O)/C(C#N)=C/c1cc(C(C)C)c(OC)cc1C,.,.,.,.,.,.
COc1ccc(N2CCN(S(=O)(=O)c3cnc[nH]3)CC2)cc1,.,.,.,.,.,33
COc1ccc(CCN2C(=NC(=O)CC(C)C)SC3CS(=O)(=O)CC32)cc1OC (stereo unspecified),.,.,.,.,.,22
COc1ccc(NS(=O)(=O)c2cc(OC)ccc2OC)cc1,.,.,.,.,.,.
CC(C)(C)OC(=O)C[C@H]1C/C=C\C[C@@H](CC(=O)N[C@@H](CO)Cc2ccccc2)C(=O)NC[C@@H](c2ccccc2)OC1=O,.,.,.,.,.,.
O=C(COC(=O)/C=C/c1cccc([N+](=O)[O-])c1)Nc1cccnc1Cl,.,.,.,.,.,.
Cc1cnc(NC(=O)c2ccc(-c3nc4ccccc4s3)o2)s1,.,.,.,.,.,29
